# Results: the supplement of paper PMC11732987, “Enantioselective OTUD7B fragment discovery through chemoproteomics screening and high-throughput optimisation” (Communications Chemistry, 2025)
# Values without a mark were called inactive.
# Experiments:
# Experiment in all cases: log2 ratio of Biotin-Ahx-Ub-VS probe labelling (fragment/DMSO); higher = less target engagement (more negative = stronger competition), active = hit call of the paper (q ≤ 0.05, log2 ratio ≤ -1)
# Settings in all cases: compound concentration: 200 uM; treatment time: 3 h
# USP9X = USP9X (UniProt Q93008)
# USP9X, sequence (Q93008 whole entry, the tested form may be a part): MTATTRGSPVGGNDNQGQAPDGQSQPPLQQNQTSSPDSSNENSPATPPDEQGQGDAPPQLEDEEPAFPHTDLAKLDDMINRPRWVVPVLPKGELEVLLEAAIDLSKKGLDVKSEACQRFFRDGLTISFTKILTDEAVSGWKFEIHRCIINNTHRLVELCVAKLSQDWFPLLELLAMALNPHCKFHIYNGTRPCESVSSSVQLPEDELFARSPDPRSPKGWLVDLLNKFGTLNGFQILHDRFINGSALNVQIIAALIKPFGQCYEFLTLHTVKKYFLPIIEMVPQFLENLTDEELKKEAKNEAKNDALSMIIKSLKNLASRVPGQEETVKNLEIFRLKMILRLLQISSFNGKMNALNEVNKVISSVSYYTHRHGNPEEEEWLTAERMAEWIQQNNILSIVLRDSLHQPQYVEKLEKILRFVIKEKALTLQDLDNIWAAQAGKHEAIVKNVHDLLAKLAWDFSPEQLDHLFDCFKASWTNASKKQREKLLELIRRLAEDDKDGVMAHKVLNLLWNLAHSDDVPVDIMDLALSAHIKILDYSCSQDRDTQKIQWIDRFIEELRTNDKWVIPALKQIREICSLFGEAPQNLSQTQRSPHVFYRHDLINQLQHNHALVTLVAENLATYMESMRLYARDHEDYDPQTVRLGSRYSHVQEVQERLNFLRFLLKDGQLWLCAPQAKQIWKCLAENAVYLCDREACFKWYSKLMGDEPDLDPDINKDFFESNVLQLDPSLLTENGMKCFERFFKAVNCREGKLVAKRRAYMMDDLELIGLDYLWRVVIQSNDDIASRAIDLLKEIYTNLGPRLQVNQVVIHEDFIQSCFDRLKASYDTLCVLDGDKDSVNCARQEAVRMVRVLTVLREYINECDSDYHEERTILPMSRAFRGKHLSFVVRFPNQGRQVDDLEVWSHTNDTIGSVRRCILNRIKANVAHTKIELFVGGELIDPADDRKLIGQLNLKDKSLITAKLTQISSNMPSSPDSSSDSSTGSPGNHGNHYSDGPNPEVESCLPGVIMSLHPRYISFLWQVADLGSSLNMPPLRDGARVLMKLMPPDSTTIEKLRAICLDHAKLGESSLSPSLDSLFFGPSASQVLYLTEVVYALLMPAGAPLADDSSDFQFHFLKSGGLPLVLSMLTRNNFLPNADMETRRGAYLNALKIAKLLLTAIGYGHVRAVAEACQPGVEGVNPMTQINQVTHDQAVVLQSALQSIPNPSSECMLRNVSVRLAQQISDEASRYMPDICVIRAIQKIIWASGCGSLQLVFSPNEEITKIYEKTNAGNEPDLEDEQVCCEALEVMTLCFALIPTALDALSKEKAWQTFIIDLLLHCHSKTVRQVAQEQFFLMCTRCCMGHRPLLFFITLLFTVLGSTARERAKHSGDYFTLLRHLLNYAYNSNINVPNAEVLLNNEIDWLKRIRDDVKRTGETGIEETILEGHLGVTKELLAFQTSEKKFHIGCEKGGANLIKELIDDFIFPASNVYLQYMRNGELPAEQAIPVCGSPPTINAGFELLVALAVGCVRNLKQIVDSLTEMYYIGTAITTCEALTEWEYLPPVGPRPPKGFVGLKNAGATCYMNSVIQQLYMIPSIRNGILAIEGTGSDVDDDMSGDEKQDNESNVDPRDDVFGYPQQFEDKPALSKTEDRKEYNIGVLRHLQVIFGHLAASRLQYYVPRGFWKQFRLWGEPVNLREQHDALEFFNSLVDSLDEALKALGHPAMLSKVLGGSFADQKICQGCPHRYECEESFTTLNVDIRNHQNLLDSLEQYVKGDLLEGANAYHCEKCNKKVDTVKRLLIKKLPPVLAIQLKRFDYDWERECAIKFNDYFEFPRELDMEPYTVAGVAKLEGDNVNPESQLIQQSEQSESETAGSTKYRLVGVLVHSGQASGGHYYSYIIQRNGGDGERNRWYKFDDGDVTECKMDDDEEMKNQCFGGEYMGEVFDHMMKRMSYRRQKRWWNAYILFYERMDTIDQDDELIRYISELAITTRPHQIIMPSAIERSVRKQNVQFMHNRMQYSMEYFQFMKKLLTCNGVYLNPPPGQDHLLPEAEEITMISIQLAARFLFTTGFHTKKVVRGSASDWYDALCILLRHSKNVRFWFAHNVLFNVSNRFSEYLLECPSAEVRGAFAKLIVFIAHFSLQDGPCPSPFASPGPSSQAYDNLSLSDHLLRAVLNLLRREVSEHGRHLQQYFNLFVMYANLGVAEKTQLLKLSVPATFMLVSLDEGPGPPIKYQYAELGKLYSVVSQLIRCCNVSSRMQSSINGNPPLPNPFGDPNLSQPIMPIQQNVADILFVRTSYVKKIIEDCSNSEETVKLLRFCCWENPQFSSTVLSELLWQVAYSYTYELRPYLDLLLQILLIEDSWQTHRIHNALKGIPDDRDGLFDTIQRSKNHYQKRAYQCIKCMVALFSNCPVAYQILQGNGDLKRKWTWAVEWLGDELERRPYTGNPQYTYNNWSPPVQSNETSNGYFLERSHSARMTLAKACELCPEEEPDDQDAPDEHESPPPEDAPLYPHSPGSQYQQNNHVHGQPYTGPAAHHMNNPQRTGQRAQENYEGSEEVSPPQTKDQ
# Method in brief: (§1)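 HEK293T lysate (495 µg per sample, in Tris/CHAPS/IGEPAL buffer with protease inhibitors) was treated in triplicate with fragment at 200 µM or with DMSO for 3 h. It was then treated with Biotin-Ahx-Ub-VS (0.5 µM final) for 1 h. Labelled DUBs were NeutrAvidin-enriched, digested with LysC and trypsin, and run by diaPASEF LC-MS/MS. Spectronaut label-free quantities were global-median-normalised. Values are average log2 ratios fragment/DMSO by unpaired t-test, using proteins with ≥2 unique peptides.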
# UniProt O00487 = molecular target: UniProt O00487
# UniProt O00487, sequence (O00487 whole entry): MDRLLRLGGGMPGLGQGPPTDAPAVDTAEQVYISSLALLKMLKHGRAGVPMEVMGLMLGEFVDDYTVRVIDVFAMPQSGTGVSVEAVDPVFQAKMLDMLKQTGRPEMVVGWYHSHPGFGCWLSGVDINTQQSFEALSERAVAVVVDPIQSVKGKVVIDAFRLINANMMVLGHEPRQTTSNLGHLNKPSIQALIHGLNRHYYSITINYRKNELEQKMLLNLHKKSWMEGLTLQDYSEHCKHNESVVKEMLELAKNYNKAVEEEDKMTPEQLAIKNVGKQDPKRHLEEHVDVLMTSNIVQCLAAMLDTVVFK
# Method in brief: as §1
# UniProt O00507 = molecular target: UniProt O00507
# Method in brief: as §1
# UniProt P51784 = molecular target: UniProt P51784
# UniProt P51784, sequence (P51784 whole entry): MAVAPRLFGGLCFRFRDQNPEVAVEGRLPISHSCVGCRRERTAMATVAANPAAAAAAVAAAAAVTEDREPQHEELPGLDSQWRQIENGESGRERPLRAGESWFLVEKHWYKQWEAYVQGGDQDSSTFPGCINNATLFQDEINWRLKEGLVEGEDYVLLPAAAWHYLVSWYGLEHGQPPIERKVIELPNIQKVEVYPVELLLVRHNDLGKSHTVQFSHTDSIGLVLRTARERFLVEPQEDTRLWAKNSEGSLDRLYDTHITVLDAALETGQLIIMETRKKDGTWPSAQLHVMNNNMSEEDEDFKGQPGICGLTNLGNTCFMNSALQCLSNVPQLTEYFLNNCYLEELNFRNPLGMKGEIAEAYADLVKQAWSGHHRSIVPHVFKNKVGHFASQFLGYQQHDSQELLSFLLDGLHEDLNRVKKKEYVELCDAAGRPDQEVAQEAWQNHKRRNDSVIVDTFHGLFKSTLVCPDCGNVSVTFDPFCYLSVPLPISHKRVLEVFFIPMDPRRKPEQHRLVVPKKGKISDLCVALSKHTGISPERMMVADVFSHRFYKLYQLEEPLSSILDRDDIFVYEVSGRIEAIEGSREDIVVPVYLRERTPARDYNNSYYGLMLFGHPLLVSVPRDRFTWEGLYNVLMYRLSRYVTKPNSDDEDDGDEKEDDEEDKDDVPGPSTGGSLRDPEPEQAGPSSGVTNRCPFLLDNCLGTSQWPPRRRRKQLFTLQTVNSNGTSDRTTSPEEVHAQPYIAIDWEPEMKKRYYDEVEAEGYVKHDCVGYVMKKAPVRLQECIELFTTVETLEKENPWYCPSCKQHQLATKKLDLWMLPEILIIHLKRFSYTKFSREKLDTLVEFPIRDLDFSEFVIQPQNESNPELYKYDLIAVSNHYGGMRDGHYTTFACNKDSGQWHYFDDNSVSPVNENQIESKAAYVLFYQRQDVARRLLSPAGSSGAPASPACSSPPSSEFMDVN
# Method in brief: as §1
# UniProt Q5T2D3 = molecular target: T1, UniProt Q5T2D3
# T1 sequence (whole entry): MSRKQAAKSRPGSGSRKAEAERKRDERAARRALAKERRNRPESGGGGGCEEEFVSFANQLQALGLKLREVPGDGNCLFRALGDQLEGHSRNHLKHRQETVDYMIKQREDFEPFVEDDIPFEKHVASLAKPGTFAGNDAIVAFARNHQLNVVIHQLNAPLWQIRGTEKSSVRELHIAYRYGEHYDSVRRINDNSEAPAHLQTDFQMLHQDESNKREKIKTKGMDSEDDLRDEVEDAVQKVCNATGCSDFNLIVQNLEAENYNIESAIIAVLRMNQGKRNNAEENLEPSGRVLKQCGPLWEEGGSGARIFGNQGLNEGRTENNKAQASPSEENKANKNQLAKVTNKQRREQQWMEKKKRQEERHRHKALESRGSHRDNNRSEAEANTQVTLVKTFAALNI
# Method in brief: as §1
# UniProt Q8TE49 = molecular target: T2, UniProt Q8TE49
# T2 sequence (whole entry): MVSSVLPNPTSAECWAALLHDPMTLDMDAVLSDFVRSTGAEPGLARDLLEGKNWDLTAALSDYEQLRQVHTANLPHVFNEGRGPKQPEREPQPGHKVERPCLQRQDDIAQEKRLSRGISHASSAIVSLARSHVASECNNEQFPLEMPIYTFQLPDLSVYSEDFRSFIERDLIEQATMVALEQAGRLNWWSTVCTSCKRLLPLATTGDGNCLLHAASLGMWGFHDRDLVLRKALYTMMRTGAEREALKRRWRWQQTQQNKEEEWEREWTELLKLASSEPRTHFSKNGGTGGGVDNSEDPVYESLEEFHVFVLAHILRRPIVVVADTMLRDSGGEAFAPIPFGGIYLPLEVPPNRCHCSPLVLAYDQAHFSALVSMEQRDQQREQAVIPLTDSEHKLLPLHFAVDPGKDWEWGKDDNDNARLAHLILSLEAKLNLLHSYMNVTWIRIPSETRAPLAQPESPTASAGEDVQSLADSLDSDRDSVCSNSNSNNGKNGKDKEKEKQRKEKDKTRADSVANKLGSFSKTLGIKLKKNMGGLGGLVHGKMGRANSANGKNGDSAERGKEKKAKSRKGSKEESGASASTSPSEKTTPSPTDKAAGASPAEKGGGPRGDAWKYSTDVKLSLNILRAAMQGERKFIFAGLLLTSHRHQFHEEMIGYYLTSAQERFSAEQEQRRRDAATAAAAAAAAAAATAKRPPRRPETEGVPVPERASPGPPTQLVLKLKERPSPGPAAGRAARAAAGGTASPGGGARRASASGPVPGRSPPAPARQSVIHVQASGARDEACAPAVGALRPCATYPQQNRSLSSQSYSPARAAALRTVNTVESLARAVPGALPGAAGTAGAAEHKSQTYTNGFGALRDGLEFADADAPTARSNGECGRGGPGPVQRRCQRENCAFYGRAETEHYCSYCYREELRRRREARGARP
# Method in brief: as §1
# UniProt Q9P2H5 = molecular target: T3, UniProt Q9P2H5
# T3 sequence (whole entry): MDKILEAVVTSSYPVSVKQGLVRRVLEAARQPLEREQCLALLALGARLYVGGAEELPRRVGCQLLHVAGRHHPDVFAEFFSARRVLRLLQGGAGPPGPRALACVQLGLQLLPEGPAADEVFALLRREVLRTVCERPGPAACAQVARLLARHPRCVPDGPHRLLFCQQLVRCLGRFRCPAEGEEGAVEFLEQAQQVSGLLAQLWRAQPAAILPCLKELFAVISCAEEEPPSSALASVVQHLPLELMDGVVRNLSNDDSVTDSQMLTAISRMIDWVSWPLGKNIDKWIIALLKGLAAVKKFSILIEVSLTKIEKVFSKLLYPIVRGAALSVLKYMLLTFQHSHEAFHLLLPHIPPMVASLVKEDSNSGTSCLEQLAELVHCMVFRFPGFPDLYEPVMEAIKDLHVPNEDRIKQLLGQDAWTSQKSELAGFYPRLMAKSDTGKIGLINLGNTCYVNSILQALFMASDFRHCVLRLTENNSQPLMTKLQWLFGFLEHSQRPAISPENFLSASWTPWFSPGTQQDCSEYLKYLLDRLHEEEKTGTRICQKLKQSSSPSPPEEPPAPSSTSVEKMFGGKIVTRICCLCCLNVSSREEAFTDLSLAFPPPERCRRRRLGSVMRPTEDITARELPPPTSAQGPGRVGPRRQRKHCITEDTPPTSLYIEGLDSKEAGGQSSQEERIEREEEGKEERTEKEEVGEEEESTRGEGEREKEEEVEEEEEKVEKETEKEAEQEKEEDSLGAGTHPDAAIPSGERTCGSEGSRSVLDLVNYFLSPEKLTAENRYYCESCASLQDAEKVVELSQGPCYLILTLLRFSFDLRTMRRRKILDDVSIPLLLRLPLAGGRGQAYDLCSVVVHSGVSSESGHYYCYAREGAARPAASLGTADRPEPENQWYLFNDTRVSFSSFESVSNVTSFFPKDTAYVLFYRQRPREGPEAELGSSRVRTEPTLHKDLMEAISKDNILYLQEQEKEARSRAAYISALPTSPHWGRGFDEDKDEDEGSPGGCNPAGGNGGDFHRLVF
# Method in brief: as §1
# UniProt Q9UGI0 = molecular target: T4, UniProt Q9UGI0
# T4 sequence (whole entry): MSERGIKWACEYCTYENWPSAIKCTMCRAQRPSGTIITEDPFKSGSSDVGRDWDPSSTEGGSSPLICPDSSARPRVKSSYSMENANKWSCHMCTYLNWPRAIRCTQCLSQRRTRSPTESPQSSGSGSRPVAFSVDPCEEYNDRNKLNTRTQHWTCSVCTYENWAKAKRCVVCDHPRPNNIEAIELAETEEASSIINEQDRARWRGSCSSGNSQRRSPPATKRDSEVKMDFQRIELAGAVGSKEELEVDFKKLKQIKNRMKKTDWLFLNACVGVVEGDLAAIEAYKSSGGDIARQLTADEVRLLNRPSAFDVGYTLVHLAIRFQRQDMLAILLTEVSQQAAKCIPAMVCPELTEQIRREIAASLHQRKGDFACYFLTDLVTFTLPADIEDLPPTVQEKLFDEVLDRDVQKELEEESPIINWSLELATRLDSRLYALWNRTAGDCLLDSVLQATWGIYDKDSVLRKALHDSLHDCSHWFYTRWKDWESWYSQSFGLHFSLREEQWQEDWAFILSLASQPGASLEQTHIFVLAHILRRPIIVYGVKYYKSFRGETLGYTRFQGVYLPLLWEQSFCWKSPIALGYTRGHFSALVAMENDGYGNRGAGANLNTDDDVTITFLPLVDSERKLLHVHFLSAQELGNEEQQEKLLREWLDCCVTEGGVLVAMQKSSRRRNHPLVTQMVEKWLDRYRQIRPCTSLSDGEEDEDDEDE
# Method in brief: as §1
# YOD1 = molecular target: T5, YOD1 (UniProt Q5VVQ6)
# T5 sequence (whole entry): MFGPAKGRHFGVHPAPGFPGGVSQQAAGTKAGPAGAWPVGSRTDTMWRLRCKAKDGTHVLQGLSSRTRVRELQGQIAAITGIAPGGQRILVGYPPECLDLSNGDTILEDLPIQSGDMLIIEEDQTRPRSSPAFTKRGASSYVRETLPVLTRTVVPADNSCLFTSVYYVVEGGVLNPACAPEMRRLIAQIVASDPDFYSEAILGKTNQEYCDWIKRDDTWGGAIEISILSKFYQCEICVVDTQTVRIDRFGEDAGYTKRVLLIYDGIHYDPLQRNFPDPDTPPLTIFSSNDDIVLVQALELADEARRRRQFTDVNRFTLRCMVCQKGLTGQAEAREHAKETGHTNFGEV
# Method in brief: as §1
smiles,measurement,setting,value
Cc1cccc(N(CCC#N)C(=O)CCl)c1C,log2 ratio of Biotin-Ahx-Ub-VS probe labelling,USP9X,0.0273
same,log2 ratio of Biotin-Ahx-Ub-VS probe labelling,UniProt O00487,0.0621
same,log2 ratio of Biotin-Ahx-Ub-VS probe labelling,UniProt O00507,0.294
same,log2 ratio of Biotin-Ahx-Ub-VS probe labelling,UniProt P51784,0.0536
same,log2 ratio of Biotin-Ahx-Ub-VS probe labelling,UniProt Q5T2D3,-0.0559
same,log2 ratio of Biotin-Ahx-Ub-VS probe labelling,UniProt Q8TE49,-1.26 (active)
same,log2 ratio of Biotin-Ahx-Ub-VS probe labelling,UniProt Q9P2H5,-0.386
same,log2 ratio of Biotin-Ahx-Ub-VS probe labelling,UniProt Q9UGI0,-0.934
same,log2 ratio of Biotin-Ahx-Ub-VS probe labelling,YOD1,0.144
